How the values were obtained:
Assay in all cases: log2 ratio of Biotin-Ahx-Ub-VS probe labelling (fragment/DMSO); higher = less target engagement (more negative = stronger competition), active = hit call of the paper (q ≤ 0.05, log2 ratio ≤ -1)
Conditions in all cases: compound concentration: 200 uM; treatment time: 3 h
USP34 = USP34 (UniProt Q70CQ2)
Summary of the method: (§1)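 Each value is an average log2 ratio of fragment to vehicle, tested by unpaired t-test. The underlying Spectronaut label-free quantities were global-median-normalised, and only proteins with ≥2 unique peptides were included. Triplicate HEK293T lysate samples (495 µg) were exposed to fragment at 200 µM or vehicle for 3 h, then to Biotin-Ahx-Ub-VS at 0.5 µM final for 1 h, before NeutrAvidin enrichment of labelled DUBs, LysC and trypsin digestion, and diaPASEF LC-MS/MS.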

USP36 = molecular target: T1, USP36 (UniProt Q9P275)
T1 sequence (whole entry): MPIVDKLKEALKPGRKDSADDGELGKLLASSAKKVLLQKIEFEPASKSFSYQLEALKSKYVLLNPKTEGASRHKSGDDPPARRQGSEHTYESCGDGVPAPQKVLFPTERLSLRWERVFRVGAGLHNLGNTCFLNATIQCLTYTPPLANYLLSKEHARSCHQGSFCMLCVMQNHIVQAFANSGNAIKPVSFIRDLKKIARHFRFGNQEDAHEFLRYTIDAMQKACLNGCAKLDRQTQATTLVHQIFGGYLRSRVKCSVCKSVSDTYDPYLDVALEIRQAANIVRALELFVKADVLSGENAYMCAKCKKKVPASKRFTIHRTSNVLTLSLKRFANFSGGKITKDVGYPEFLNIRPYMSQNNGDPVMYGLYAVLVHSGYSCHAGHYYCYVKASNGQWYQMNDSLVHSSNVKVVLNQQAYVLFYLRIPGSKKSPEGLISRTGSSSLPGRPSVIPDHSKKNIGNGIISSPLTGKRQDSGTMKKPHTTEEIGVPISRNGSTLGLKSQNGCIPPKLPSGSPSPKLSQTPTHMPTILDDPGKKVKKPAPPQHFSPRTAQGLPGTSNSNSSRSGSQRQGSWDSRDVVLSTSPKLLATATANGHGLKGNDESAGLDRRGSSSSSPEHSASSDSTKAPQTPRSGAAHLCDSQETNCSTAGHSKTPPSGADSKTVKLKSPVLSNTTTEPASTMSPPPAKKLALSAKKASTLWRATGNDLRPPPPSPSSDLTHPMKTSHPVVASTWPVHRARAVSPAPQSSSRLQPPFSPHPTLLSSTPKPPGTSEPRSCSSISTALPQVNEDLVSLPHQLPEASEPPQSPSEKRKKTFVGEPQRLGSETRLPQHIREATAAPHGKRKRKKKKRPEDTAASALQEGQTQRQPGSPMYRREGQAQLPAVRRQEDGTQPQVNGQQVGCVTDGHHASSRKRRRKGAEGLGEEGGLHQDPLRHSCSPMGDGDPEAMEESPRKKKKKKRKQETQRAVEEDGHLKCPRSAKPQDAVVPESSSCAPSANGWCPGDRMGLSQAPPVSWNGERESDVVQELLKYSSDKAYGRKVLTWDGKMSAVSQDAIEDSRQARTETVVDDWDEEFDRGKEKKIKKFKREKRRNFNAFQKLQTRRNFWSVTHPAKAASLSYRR
Summary of the method: as §1

USP38 = molecular target: T2, USP38 (UniProt Q8NB14)
T2 sequence (whole entry): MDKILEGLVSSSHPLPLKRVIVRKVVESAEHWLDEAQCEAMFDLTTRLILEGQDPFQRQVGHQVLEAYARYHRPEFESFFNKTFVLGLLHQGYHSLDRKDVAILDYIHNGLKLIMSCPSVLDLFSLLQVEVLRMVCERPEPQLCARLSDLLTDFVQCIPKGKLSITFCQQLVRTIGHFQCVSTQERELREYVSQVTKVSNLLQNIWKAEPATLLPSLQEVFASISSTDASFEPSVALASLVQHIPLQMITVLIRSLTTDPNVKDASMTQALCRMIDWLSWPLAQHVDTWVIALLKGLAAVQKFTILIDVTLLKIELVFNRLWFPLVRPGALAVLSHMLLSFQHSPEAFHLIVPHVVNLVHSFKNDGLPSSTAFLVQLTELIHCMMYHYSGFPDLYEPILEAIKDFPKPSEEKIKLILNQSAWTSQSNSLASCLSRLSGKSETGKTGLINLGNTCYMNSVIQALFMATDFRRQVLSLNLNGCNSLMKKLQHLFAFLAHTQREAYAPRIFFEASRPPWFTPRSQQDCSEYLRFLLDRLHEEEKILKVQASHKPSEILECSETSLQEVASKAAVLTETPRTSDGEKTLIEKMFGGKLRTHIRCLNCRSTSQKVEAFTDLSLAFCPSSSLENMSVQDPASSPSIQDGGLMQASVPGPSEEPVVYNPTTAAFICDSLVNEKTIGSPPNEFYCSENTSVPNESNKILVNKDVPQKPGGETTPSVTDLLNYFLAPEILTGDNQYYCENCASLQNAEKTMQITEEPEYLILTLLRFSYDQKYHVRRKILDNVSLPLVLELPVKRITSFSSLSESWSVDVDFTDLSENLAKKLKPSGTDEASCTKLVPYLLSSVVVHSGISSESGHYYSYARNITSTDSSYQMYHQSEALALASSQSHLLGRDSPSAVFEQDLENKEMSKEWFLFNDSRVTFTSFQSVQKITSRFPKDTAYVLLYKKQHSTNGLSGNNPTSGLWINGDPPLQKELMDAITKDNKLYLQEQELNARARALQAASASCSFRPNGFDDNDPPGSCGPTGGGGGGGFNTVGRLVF
Summary of the method: as §1

USP39 = molecular target: T3, USP39 (UniProt Q53GS9)
T3 sequence (whole entry): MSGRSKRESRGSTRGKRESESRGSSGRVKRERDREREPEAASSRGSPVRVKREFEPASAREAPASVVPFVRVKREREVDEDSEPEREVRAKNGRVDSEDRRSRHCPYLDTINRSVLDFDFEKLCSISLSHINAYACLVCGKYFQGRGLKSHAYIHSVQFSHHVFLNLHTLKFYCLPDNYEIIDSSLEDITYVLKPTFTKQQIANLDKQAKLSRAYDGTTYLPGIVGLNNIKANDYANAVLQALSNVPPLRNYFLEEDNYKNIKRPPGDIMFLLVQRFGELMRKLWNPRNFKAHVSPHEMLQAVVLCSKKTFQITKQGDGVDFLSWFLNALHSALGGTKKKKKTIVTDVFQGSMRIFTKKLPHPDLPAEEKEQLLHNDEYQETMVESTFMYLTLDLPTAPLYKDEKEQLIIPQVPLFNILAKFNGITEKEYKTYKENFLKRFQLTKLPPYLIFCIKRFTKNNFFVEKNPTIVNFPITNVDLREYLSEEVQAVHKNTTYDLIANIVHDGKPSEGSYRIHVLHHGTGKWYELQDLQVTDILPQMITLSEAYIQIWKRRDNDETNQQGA
Summary of the method: as §1

USP4 = molecular target: T4, USP4 (UniProt Q13107)
T4 sequence (whole entry): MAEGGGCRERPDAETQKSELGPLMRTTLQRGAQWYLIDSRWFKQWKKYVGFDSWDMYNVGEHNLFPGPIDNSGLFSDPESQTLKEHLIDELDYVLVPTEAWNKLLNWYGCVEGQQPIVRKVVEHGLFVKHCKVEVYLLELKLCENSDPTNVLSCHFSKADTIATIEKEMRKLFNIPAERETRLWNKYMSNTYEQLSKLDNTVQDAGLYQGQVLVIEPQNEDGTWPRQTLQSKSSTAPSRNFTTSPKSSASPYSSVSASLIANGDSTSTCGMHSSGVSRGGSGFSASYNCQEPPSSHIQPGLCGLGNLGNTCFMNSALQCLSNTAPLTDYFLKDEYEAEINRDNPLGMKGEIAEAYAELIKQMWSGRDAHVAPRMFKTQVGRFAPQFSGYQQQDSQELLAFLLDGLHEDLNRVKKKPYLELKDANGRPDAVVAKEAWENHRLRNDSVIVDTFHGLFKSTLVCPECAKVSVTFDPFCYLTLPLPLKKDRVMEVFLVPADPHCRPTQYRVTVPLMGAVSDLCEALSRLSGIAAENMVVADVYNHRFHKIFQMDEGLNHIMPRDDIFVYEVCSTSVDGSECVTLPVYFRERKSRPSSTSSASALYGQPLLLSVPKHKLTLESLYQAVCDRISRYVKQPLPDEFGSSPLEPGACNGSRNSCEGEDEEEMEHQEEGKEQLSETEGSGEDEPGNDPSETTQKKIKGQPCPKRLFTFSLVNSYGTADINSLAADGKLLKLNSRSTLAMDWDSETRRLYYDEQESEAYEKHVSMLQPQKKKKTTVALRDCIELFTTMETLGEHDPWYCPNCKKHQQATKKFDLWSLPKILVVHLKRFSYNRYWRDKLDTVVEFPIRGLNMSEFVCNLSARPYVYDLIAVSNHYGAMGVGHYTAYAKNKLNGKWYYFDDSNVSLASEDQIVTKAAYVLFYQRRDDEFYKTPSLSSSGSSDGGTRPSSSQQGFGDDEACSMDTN
Summary of the method: as §1

Measured: log2 ratio of Biotin-Ahx-Ub-VS probe labelling

Sequence of USP34 (Q70CQ2 whole entry, the tested form may be a part): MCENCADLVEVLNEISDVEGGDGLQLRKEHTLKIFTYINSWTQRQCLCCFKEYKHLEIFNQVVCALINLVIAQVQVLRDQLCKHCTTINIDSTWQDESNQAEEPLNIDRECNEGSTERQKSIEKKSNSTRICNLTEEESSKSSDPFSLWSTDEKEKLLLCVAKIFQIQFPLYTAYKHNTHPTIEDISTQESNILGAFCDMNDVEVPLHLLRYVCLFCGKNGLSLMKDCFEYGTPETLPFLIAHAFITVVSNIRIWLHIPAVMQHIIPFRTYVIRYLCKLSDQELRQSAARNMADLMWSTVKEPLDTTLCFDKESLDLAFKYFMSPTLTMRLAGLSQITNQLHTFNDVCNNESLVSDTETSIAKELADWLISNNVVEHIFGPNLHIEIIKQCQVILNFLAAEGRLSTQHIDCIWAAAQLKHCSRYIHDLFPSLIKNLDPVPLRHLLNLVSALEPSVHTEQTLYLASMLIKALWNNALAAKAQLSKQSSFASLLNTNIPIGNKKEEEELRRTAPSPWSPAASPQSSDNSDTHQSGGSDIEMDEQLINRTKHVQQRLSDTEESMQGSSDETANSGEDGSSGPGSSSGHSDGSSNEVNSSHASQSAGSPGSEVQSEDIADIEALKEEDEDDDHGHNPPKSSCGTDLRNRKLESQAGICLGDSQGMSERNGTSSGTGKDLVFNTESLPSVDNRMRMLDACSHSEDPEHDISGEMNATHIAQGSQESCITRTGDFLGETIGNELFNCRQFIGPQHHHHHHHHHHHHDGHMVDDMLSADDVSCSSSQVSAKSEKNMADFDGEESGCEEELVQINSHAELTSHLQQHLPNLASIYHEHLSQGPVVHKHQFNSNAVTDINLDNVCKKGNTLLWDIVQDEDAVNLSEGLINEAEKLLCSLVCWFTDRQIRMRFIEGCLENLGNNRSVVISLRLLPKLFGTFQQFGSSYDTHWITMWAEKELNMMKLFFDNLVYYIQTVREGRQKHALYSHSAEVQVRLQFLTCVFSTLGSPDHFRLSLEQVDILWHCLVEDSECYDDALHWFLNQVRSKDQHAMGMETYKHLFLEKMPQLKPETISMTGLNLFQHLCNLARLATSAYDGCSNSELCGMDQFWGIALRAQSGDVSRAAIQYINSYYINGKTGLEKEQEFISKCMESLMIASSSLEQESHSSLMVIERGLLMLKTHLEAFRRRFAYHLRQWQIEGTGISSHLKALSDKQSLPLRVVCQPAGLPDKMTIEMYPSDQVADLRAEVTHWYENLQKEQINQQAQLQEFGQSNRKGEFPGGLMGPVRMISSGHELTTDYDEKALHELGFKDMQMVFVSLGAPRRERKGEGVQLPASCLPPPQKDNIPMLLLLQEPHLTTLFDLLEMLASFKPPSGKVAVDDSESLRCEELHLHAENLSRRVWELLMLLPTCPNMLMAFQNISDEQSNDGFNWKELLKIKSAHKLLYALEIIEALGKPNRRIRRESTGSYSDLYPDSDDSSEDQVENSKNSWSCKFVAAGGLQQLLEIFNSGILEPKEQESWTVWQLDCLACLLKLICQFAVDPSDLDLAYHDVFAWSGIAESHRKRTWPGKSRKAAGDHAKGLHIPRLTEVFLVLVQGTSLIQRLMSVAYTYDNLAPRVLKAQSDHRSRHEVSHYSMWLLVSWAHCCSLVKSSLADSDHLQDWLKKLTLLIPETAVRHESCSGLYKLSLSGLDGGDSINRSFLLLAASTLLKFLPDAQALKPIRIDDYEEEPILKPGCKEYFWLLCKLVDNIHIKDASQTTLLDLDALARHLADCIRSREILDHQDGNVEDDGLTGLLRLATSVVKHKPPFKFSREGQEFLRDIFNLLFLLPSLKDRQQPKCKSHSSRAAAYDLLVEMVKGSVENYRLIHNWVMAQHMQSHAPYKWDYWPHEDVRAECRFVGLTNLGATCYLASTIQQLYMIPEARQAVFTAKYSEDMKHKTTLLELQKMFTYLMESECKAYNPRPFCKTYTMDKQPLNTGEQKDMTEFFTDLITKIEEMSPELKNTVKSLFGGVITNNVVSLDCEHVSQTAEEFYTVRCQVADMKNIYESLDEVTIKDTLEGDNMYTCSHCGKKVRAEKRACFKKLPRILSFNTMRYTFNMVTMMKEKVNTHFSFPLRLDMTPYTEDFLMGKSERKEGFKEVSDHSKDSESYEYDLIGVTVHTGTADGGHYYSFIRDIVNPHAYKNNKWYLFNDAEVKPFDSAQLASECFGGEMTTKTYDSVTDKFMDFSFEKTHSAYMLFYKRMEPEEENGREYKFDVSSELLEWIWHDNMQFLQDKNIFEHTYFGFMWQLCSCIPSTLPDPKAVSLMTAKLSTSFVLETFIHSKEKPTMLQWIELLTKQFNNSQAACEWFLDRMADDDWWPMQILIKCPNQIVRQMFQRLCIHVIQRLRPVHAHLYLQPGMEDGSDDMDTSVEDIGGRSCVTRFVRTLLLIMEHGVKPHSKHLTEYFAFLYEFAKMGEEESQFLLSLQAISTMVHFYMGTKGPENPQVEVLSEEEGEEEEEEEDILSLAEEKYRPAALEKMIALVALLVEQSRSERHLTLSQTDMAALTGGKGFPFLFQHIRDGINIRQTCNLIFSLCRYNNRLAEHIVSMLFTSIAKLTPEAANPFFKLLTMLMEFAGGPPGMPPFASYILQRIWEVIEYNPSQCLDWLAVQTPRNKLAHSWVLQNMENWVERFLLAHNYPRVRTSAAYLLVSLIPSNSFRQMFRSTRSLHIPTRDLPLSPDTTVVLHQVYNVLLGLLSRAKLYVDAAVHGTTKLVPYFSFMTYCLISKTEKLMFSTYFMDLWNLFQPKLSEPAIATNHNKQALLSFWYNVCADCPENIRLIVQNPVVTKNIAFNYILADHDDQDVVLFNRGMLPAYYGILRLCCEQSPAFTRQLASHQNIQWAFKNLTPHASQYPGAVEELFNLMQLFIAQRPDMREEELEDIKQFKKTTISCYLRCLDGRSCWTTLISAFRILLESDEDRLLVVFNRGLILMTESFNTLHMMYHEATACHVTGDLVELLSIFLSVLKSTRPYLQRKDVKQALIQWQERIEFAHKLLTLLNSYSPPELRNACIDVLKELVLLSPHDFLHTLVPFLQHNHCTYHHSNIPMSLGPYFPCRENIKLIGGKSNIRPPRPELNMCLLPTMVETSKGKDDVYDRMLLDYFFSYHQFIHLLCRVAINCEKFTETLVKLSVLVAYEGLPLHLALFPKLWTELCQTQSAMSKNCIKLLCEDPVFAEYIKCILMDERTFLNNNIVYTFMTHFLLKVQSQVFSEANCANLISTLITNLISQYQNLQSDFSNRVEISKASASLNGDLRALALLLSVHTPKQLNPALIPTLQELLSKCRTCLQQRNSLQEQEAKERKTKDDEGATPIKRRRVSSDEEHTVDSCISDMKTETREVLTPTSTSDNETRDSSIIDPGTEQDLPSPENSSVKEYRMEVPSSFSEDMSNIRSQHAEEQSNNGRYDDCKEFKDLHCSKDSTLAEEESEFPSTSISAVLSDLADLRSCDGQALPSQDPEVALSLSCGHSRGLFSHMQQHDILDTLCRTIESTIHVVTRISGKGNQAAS

Cc1ccn2cc(CNC(=O)CCl)nc2c1.Cl
inactive: USP34 -0.192 | USP36 -0.029 | USP38 -0.0421 | USP39 0.0111 | USP4 0.0609

— the supplement of paper PMC11732987, “Enantioselective OTUD7B fragment discovery through chemoproteomics screening and high-throughput optimisation” (Communications Chemistry, 2025)
